The values below come from ChEMBL document CHEMBL1157539, “Thousands of chemical starting points for antimalarial lead identification” (Nature, 2010).

SMILES strings stand for the structures.

Type in all cases: functional
In experiment [1] the test system is Plasmodium falciparum. Kind of experiment: GSK_TCMDC: Inhibition of Plasmodium falciparum 3D7 in whole red blood cells, using parasite LDH activity as an index of growth. Test compounds present at 2uM.
In experiment [2] the test system is Plasmodium falciparum. Kind of experiment: GSK_TCMDC: Inhibition of Plasmodium falciparum Dd2 in whole red blood cells, using parasite LDH activity as an index of growth. Test compounds present at 2uM.
In the next experiment the test system is HepG2. Kind of experiment: GSK_TCMDC: Percent inhibition of human HepG2 cell line. Test compounds present at 10uM.

`O=C(NCCCCN1CCC(c2ccc(-c3ccco3)cc2)CC1)c1ccc(NC(=O)c2ccc(Cl)cc2)cc1`: the values for the Inhibition with Plasmodium falciparum [1], in the experiment with Plasmodium falciparum [2] and with HepG2 were 100%, 97% and 26%, respectively.

As to `O=C(Nc1ccc(F)c(Cl)c1)c1cc([N+](=O)[O-])cc2cn[nH]c12`, the Inhibition was 100% in the experiment on Plasmodium falciparum [1], 67% in the experiment with Plasmodium falciparum [2] and 32% in the experiment with HepG2.

Take `CCC[C@@H]([C@@H](CC1CCCCC1)C(=O)N[C@H](C(=O)Nc1nccs1)[C@@H](C)OCc1ccccc1)N(O)C=O`: the Inhibition was 100% with Plasmodium falciparum [1], 99% in the experiment with Plasmodium falciparum [2] and 51% with HepG2.

`O=C(NC1CCN(CCN2CCC(c3cn(CCO)c4ccccc34)CC2)CC1)c1ccc(-c2ccc(C(F)(F)F)cc2)cc1`: the results for the Inhibition with Plasmodium falciparum [1], with Plasmodium falciparum [2] and in the experiment on HepG2 were 98%, 54% and 30%, respectively.

For the compound `CC(C)c1ccc(S(=O)(=O)N(c2ccc3c(c2)OCO3)C2CCN(Cc3ccccc3)C2)cc1` (stereo not given), the Inhibition with Plasmodium falciparum [1] is listed as 100%; with Plasmodium falciparum [2], 92%; in the experiment on HepG2, 1%.

Consider `CC1(C)[C@H]2CC[C@@H](CNc3nc(NCCc4c[nH]cn4)nc(NCc4cc(F)ccc4F)n3)[C@@H]1C2`, for which the values for the Inhibition in the experiment on Plasmodium falciparum [1], in the experiment with Plasmodium falciparum [2] and with HepG2 were 100%, 91% and 0%, respectively.

Consider `Cc1cccc(CNc2ncc(C)c(NCCC(=O)Nc3ccccc3)n2)c1.O=C(O)C(F)(F)F`, for which the Inhibition was determined as 81% with Plasmodium falciparum [1], 10% in the experiment on Plasmodium falciparum [2] and 18% with HepG2.

Take `O=C(NCCCCN1CCC(c2cccc3ccccc23)CC1)c1ccc(-c2ccc(C(F)(F)F)cn2)cc1`: the values for the Inhibition in the experiment with Plasmodium falciparum [1], with Plasmodium falciparum [2] and in the experiment on HepG2 were 91%, 36% and 31%, respectively.

As to `COc1ccc(C=NN=c2cc[nH]c3ccccc23)c2ccccc12`, the Inhibition with Plasmodium falciparum [1] is reported as 100%; in the experiment on Plasmodium falciparum [2], 98%; with HepG2, 27%.

For `Cc1[nH]c(C)c(-c2ccc(-c3ccc(Cl)cc3)cc2)c(=O)c1Cl`, the Inhibition was determined as 96% in the experiment on Plasmodium falciparum [1], 96% with Plasmodium falciparum [2] and 0% with HepG2.

For the compound `Clc1ccc(-c2csc3ncnc(Cl)c23)cc1`, the values for the Inhibition in the experiment on Plasmodium falciparum [1], in the experiment on Plasmodium falciparum [2] and in the experiment with HepG2 were 94%, 95% and 0%, respectively.

For `Cc1ccccc1CNc1noc(-c2c(-c3ccccc3)noc2C)n1`, the Inhibition came to 94% in the experiment with Plasmodium falciparum [1], 70% in the experiment with Plasmodium falciparum [2] and 0% in the experiment on HepG2.

As to `Cl.NCc1ccc(Nc2nccc(Nc3ccc(-c4ccccc4)cc3)n2)cc1`, the Inhibition was 100% in the experiment with Plasmodium falciparum [1], 98% in the experiment on Plasmodium falciparum [2] and 47% with HepG2.

Consider `CCN(CC)CCN(Cc1ccc(-c2ccc(C#N)cc2)cc1)C(=O)Cn1c(CCc2cccc(F)c2F)nc(=O)c2ccccc21.O=C(O)C(O)C(O)C(=O)O`, for which the Inhibition in the experiment with Plasmodium falciparum [1] came to 100%; in the experiment with Plasmodium falciparum [2], 46%; in the experiment on HepG2, 31%.

Turning to `CC[C@H]1CN(Cc2cccc(O)c2)CC[C@H]1CCCc1ccnc2ccc(O)cc12`, the results for the Inhibition in the experiment with Plasmodium falciparum [1], with Plasmodium falciparum [2] and in the experiment with HepG2 were 100%, 98% and 14%, respectively.

As for `CN(C)CCCOc1cccc(CCNCc2cccc(Oc3ccc(Cl)cc3)c2)c1.O=C(O)C(F)(F)F`, the Inhibition with Plasmodium falciparum [1] was found to be 93%; with Plasmodium falciparum [2], 67%; in the experiment on HepG2, 72%.

Regarding `Br.N=C1N=C(N)NC2(CCCCC2)N1OCCOc1ccc(Cc2ccccc2)cc1`, the Inhibition in the experiment on Plasmodium falciparum [1] was 86%; with Plasmodium falciparum [2], 22%; with HepG2, 34%.

`O=C(O)C(F)(F)F.OCCN1CCN(Cc2cccc(-c3ccc(-c4nc5cc(C(F)(F)F)ccc5[nH]4)s3)c2)CC1`: the Inhibition is recorded as 100% in the experiment on Plasmodium falciparum [1], 98% with Plasmodium falciparum [2] and 42% in the experiment on HepG2.

For `O=C(NCCCc1ccccc1)c1csc(C2CCCN(C(=O)c3ccc(O)c(-c4ccccc4)c3)C2)n1` (stereo not given), the Inhibition in the experiment with Plasmodium falciparum [1] stood at 97%; in the experiment with Plasmodium falciparum [2], 97%; with HepG2 it was 5%.

For the compound `Cc1c(CNCCCNc2cc(=O)c3ccccc3[nH]2)sc(-c2ccco2)c1Br.Cl`, the Inhibition in the experiment on Plasmodium falciparum [1] is 93%; in the experiment with Plasmodium falciparum [2], 39%; with HepG2 it was 0%.

Take `Cc1ccc2nc(Cl)c3cc(C(=O)NCCCN4CCCC4)sc3c2c1`: the Inhibition is 89% in the experiment with Plasmodium falciparum [1], 40% with Plasmodium falciparum [2] and 26% in the experiment on HepG2.

For `c1ccc(Oc2ccc(Nc3ccnc4cc(-c5csc(CN6CCCCC6)n5)ccc34)cc2)nc1`, the Inhibition with Plasmodium falciparum [1] amounted to 100%; in the experiment on Plasmodium falciparum [2] it was 95%; in the experiment on HepG2, 22%.

As to `O=C(/C=C/c1ccc(Cl)c(Cl)c1)NC1CCC(CN2CCC(c3nc4cccnc4[nH]3)CC2)CC1` (stereo not given), the Inhibition with Plasmodium falciparum [1] turned out to be 100%; in the experiment with Plasmodium falciparum [2] it was 2%; in the experiment with HepG2, 7%.

On to `O=C(/C=C/c1ccc(Cl)c(Cl)c1)NCCCCCN1CCC(NC(=O)c2ccc(F)c(F)c2)CC1`, for which the Inhibition is on record as 99% with Plasmodium falciparum [1], 20% in the experiment on Plasmodium falciparum [2] and 36% in the experiment on HepG2.

Regarding `CS(=O)(=O)CCNCc1cccc(-c2cc3c(Nc4ccc(OCc5cccc(F)c5)c(Cl)c4)ncnc3s2)c1.O=C(O)C(F)(F)F`, the Inhibition in the experiment on Plasmodium falciparum [1] was 100%; in the experiment with Plasmodium falciparum [2], 97%; in the experiment with HepG2, 5%.

`COc1cc(-c2cc3cc(Cl)c(Cl)cc3[nH]2)ccc1C(=O)NCCC1CCCN1C.O=C(O)C(F)(F)F` (stereo not given): the Inhibition was 91% in the experiment on Plasmodium falciparum [1], 41% in the experiment with Plasmodium falciparum [2] and 20% in the experiment on HepG2.

With `CNCCNc1nccc(N2CCc3ncnc(Nc4ccc(OCc5cccc(F)c5)c(Cl)c4)c3C2)n1`, the Inhibition is recorded as 100% with Plasmodium falciparum [1], 98% with Plasmodium falciparum [2] and 30% in the experiment on HepG2.

Regarding `O=C(Cn1c(SCc2cccc(F)c2F)cc(=O)c2ccccc21)N(Cc1ccc(-c2ccc(C(F)(F)F)cc2)cc1)C1CCN(CCO)CC1`, the values for the Inhibition with Plasmodium falciparum [1], in the experiment with Plasmodium falciparum [2] and in the experiment with HepG2 were 89%, 81% and 50%, respectively.

`CCOc1c(Cl)cc(Cl)cc1CNCCCNc1nc2ccccc2[nH]1.Cl`: the Inhibition in the experiment with Plasmodium falciparum [1] is listed as 94%; with Plasmodium falciparum [2], 1%; in the experiment with HepG2, 18%.

In the case of `Cc1cc(NC(=O)NCCN2CCC(NS(=O)(=O)c3cccc(Br)c3)C2)c2ccccc2n1.O=C(O)C(F)(F)F` (stereo not given), the figures for the Inhibition in the experiment on Plasmodium falciparum [1], in the experiment with Plasmodium falciparum [2] and with HepG2 were 99%, 58% and 0%, respectively.
